Assay results reported in PubChem BioAssay (NCATS).
Inconclusive results are not listed. The source made the active and inactive calls. Calls follow the shape of the dose curve; as a rule, active = well fitted inhibition curve with a large enough effect; inconclusive = small, poorly fitted or top-dose-only effect; inactive = flat fitted curve, though single readings scatter.

What was measured:
Test in all cases: qHTS profiling for inhibitors of Plasmodium falciparum proliferation (AID 504749); also: nearly all actives have a fitted effect of over 60% in size
Details in all cases: P. falciparum in erythrocytes, SYBR Green DNA, 72 h; series mostly up to 28.7 µM
CP215 = test system: CP215
Procedure, shortened: (§1)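 Parasite proliferation within erythrocytes, 72 h exposure. Endpoint: SYBR Green I fluorescence after overnight lysis at room temperature. Controls: 0.29 uM artemisinin, DMSO.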

CP217 = test system: CP217
Procedure, shortened: as §1

CP237 = test system: CP237
Procedure, shortened: as §1

CP238 = test system: CP238
Procedure, shortened: as §1

CP247 = test system: CP247
Procedure, shortened: as §1

CP250 = test system: CP250
Procedure, shortened: as §1

CP252 = test system: CP252
Procedure, shortened: as §1

CP256 = test system: CP256
Procedure, shortened: as §1

CP260 = test system: CP260
Procedure, shortened: as §1

CP262 = test system: CP262
Procedure, shortened: as §1

CP265 = test system: CP265
Procedure, shortened: as §1

CP266 = test system: CP266
Procedure, shortened: as §1

CP268 = test system: CP268
Procedure, shortened: as §1

CP269 = test system: CP269
Procedure, shortened: as §1

CP286 = test system: CP286
Procedure, shortened: as §1

CP291 = test system: CP291
Procedure, shortened: as §1

CP297 = test system: CP297
Procedure, shortened: as §1

CP305 = test system: CP305
Procedure, shortened: as §1

CP315 = test system: CP315
Procedure, shortened: as §1

CP325 = test system: CP325
Procedure, shortened: as §1

Measured: outcome

CCOC(=O)C(CCc1ccccc1)NC(C)C(=O)N1Cc2ccccc2CC1C(=O)O (stereo not given)
inactive: CP215 | CP217 | CP237 | CP238 | CP247 | CP250 | CP252 | CP256 | CP260 | CP262 | CP265 | CP266 | CP268 | CP269 | CP286 | CP291 | CP297 | CP305 | CP315 | CP325

CCc1cccc2c3c([nH]c12)[C@@](CC)(CC(=O)O)OCC3
inactive: CP215 | CP217 | CP237 | CP238 | CP247 | CP250 | CP252 | CP256 | CP260 | CP262 | CP265 | CP266 | CP268 | CP269 | CP286 | CP291 | CP297 | CP305 | CP315 | CP325
